# Source: PubChem (The Scripps Research Institute Molecular Screening Center)
# GSTO1 counter: inhibitors of recombinant GSTO1, primary screen, counter-screen for RBBP9 inhibitor project, biochemical, fluorescence polarization; inhibition, % at 5.96 µM; Glutathione S-transferase omega-1 (Homo sapiens), P78417; 300,000 compounds, 1.1% hits; activity-based probe fluorescence polarization;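 active = inhibition above the campaign mean inhibition plus 3 SD, cut at about 35% in these data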
# PME-1 inh: PME-1 inhibitors via competitive probe labeling, primary screen, biochemical, fluorescence polarization, FP-Rh probe, HTS; Protein phosphatase methylesterase 1 (Homo sapiens), Q9Y570; recombinant PME-1; inhibition, % at 5.9 µM; 320,000 compounds, 0.53% hits; AID 2130, 2009;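 active = inhibition above the campaign mean of all compounds plus 3 SD, cut at about 26% in these data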;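 note: competitive labeling of PME-1 active site by serine hydrolase directed probe; inhibitors block probe labeling so polarization falls and inhibition rises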
# Fam108B counter: mouse Fam108B serine hydrolase inhibitors, primary screen, counter-screen for RBBP9 inhibitor project, biochemical, fluorescence polarization; recombinant Fam108B, FP-Rh probe fluorescence polarization; inhibition, % at 9.51 µM; 300,000 compounds, 0.33% hits; AID 1947, 2009;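 active = inhibition above the screen mean inhibition plus 3 SD, computed separately per campaign, cut at about 18% in these data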;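 note: inhibitors lower polarization as less probe binds the enzyme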
# LYPLA2 counter: LYPLA2 inhibitors, primary screen, counter-screen for PME1 inhibitor project, biochemical, fluorescence polarization, FP-Rh probe ABPP | Acyl-protein thioesterase 2 (Homo sapiens), O95372 | recombinant LYPLA2 | inhibition, % at 5.9 µM | 320,000 compounds, 0.38% hits | AID 2177, 2009;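 active = inhibition above the screen-wide mean plus 3 SD, limit set per campaign, cut at about 26% in these data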
# PAD4 FP inh: human PAD4 inhibitors, primary screen, biochemical, fluorescence polarization, 1536-well format; Protein-arginine deiminase type-4 (Homo sapiens), Q9UM07; recombinant PAD4, RCA probe fluorescence polarization; inhibition, % at 6.36 µM; 330,000 compounds, 0.41% hits;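 active = percent inhibition above a cutoff equal to the mean of all tested compounds plus 3 SD, cut at about 15% in these data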
# Target sequence (Q9UM07 whole entry, looked up): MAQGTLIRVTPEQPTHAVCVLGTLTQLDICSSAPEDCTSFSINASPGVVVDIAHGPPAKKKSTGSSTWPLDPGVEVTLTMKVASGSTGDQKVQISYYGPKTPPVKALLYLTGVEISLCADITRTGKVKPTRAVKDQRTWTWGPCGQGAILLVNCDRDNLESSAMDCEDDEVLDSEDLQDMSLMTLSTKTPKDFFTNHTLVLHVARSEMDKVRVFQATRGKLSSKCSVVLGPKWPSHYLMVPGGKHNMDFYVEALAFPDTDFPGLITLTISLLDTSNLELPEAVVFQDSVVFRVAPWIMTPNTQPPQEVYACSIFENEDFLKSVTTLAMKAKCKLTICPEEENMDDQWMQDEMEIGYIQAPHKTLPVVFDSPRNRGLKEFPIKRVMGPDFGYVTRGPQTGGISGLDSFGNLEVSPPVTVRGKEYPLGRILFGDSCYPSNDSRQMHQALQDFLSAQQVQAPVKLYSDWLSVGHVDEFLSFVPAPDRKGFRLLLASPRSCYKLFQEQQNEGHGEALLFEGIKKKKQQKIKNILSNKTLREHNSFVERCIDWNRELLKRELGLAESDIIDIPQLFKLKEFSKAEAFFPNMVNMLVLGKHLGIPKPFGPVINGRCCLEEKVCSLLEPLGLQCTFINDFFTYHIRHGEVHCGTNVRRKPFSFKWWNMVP
# LYPLA1 inh: LYPLA1 inhibitors, primary screen, counter-screen for PME1 inhibitor project, biochemical, fluorescence polarization, FP-Rh probe ABPP; Acyl-protein thioesterase 1 (Homo sapiens), O75608; recombinant LYPLA1; inhibition, % at 5.9 µM; 320,000 compounds, 0.16% hits; AID 2174, 2009;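 active = inhibition above the mean of all tested compounds plus 3 SD, set per campaign, cut at about 14% in these data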;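 note: inhibitors block serine hydrolase probe labeling of LYPLA1 so polarization falls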
# Numbers stand for hits; – = inactive; · = no result shown. Hits are enriched below; roughly 1.8% of the tested compounds scored in any of these assays.
SMILES,GSTO1 counter,PME-1 inh,Fam108B counter,LYPLA2 counter,PAD4 FP inh,LYPLA1 inh
COc1cc2c(cc1OC)-c1cc3ccc4c(c3c[n+]1CC2)OCO4,42,–,–,–,–,–
N/C(CSc1ccc(Cl)cc1)=N\S(=O)(=O)c1ccc(Cl)cc1,–,–,–,–,–,–
COc1cccc(-c2nnc(SC(C(=O)c3c[nH]c4ccccc34)c3ccccc3)n2C)c1 (centres undefined),–,56,–,–,–,–
COc1ccc(/C=N/Nc2cc(C)nc(-n3nc(C)cc3C)n2)cc1,–,33,–,–,–,–
COc1cccc2c1Oc1cc([N+](=O)[O-])cc(N(C)C(C)=O)c1C=C2,–,–,–,–,–,–
O=S(=O)(c1ccc(NC(=S)N2CCN(c3ccc(O)cc3)CC2)cc1)N1CCOCC1,–,–,–,35,–,–
O=C1c2ccccc2-c2c1cccc2C(=O)N1CCN(C(=O)c2ccco2)CC1,–,–,–,–,–,–
CC(C)(C)c1ccc(OCC(=O)NNC(=S)NC(=O)c2ccccc2[N+](=O)[O-])c(Br)c1,–,–,–,27,–,–
C/C(=N\NC(=O)c1ccc(N/N=C(\C)c2ccc(O)cc2)cc1)c1ccc(O)cc1,–,28,–,–,–,–
O=C(Nc1cccc(C(F)(F)F)c1)c1cc[n+]([O-])cc1,–,–,–,–,–,–
Cc1onc(-c2ccccc2)c1C(=O)NCC(=O)Nc1cc(Cl)ccc1Cl,·,·,·,·,–,·
COc1cc(OC)cc(C(=O)N2CC(=O)Nc3ccccc32)c1,–,–,–,–,–,–
O=C(c1ccccn1)N1CCN(c2ccc(C(F)(F)F)cn2)CC1,–,–,–,–,–,–
Cc1cc(CNC(=O)COC(=O)C2CC3CCCC(C2)C3=O)cc(C)c1O (centres undefined),·,·,·,·,–,·
CCCn1c(CCC(=O)Nc2ccccc2Cc2ccccc2)nc2cc(S(=O)(=O)N3CCOCC3)ccc21,–,37,–,–,–,–
CC(=O)N(C)C1=C(N2CCOCC2)C(=O)c2ccccc2C1=O,59,–,–,–,–,–
C=CCOc1c(OC)cc(/C=N/Nc2cccc(C(=O)O)c2)c(Br)c1Br,–,46,25,–,–,–
CC(=O)c1cccc(NC(=O)c2c(-c3c(F)cccc3Cl)noc2C)c1,·,–,·,–,–,–
O=C(O)CC/C(=C\c1ccc(N2CCCC2)c([N+](=O)[O-])c1)c1nc2ccccc2s1,–,40,–,–,–,–
Cc1cn2c(=O)c(C(=O)N3CCN(c4ccccc4Cl)CC3)cnc2s1,–,–,–,–,–,–
CCC(C)N(CC(=O)Nc1cccc(C)c1C)C(=O)CCl (centres undefined),52,–,–,–,–,–
CN1CCC(OC(=O)c2ccccc2)CC1,–,–,26,–,–,–
O=C(O)c1cc(-c2ccc(/C=N/NC(=S)Nc3ccccc3)o2)ccc1Cl,48,–,–,–,–,–
COc1ccccc1NC(=O)CCC(=O)Nc1nnc(C(F)(F)F)s1,–,89,–,–,–,–
CN(C1=C(NC(=O)c2ccccc2)C(=O)c2ccccc2C1=O)C1CCS(=O)(=O)C1 (centres undefined),75,–,–,–,–,–
SMILES,GSTO1 counter,PME-1 inh,Fam108B counter,LYPLA2 counter,PAD4 FP inh,LYPLA1 inh
CCOC(=O)[C@H]1[C@H]2COc3ccc(Br)cc3[C@@H]2N2C(=O)CN(Cc3ccccc3)C(=O)[C@@]12C,·,–,·,–,–,–
CCOc1ccccc1N(C)C(=O)CCS(=O)(=O)c1ccc2c(c1)NC(=O)C(C)S2 (centres undefined),–,–,–,–,–,–
COc1cc2c(C#N)c(N3CCN(c4ccccc4OC)CC3)nc(N)c2c(N)n1,–,73,–,–,–,–
NNC(=O)c1oc2nc(-c3ccco3)cc(-c3ccco3)c2c1N,52,–,–,–,–,–
Cc1ccc(C(=O)CSC2=C(C#N)C(c3ccco3)C3=C(CCCC3=O)N2)cc1 (centres undefined),–,32,–,–,–,–
COc1ccc(/C=N/Nc2cc(N3CCCC3)nc(N3CCCC3)n2)cc1,36,–,–,–,–,–
C=CCOc1cccc(/C=C/c2nc3ccccc3c(=O)[nH]2)c1,–,–,–,–,–,–
Cc1nnc(SCC(=O)N(CC(C)C)c2c(N)n(Cc3ccccc3)c(=O)[nH]c2=O)n1N,–,–,–,–,–,–
Cc1ccc2c(c1)N(C(=O)CCC(=O)NCCCN1CC(C)CC(C)C1)CCO2 (centres undefined),–,–,–,–,–,–
Cc1ccc(OC2=NS(=O)(=O)c3ccccc32)cc1,–,–,–,–,–,–
C=CCN=c1scc(-c2ccco2)n1/N=C/c1ccc(O)c(O)c1O,–,29,–,–,–,–
COC(=O)CNC(=O)C1Nc2ccccc2C2C=CCC12 (centres undefined),43,–,–,–,–,–
CCCCn1c(N)c(N(CC(C)C)C(=O)CSc2nnc(-c3ccc(Cl)cc3)o2)c(=O)[nH]c1=O,–,–,–,–,–,–
CCOc1ccc(/C=C2\CCCc3c2nc2ccccc2c3C(=O)O)cc1OC,–,–,–,–,27,–
CCC(CC)NC(=O)Nc1cccc(C)c1C,–,–,–,–,–,–
C/C(=N\Nc1cccc([N+](=O)[O-])c1)c1cc(F)ccc1O,–,–,–,–,–,–
Cc1cccc2cc(C#N)c(SCC#N)nc12,–,31,–,–,–,–
CCOC(=O)C1(CC2CC2)CCN(S(=O)(=O)/C=C/c2ccccc2)CC1,–,–,–,–,–,–
CC(=O)Nc1ccc(NC(=O)CCCCCN2C(=O)c3ccccc3C2=O)cc1,–,–,–,–,–,–
CCC1CCCCN1C(=O)CSc1n[nH]c(N)n1 (centres undefined),·,·,·,·,–,·
O=[N+]([O-])c1c(Nc2ccc(O)cc2)cc(N2CCOCC2)c2nonc12,–,–,–,–,–,–
CCCCN(CC)CCCNC(=O)c1cn(CC)c2ccc(S(=O)(=O)N3CCc4ccccc4C3)cc2c1=O,–,36,–,–,–,–
O=C(CSc1nnc(-c2cccnc2)o1)Nc1nccs1,–,–,–,–,–,–
NC(=S)N/N=C/c1cccc(O)c1O,84,–,–,–,–,–
C/C(=N\NC(=O)c1cccc(O)c1)c1cccc(NC(=O)c2ccc(F)cc2)c1,–,–,–,–,–,–
N#Cc1c(NC(=S)NC(=O)c2ccccc2)sc2c1CCC2,–,–,–,–,–,–
